Substitutions are numbered along the chain they refer to. The full ranking holds about 24,000 sequences; the median of “enrichment r” is about 0.99, and the highest 2% start at about 3.7. Only a selection was taken, and the highest values are over-represented in it overall.
B1: chr2:217001844:217001845:+_ENSG00000079246_ENST00000392132|hu_hu|hu_hu_hu_mus_False|98_108 (ssRNA)
RNA: GGGAGUUCUACAGUCCGACGAUCACCGACUUGAGGAUUAGCUCUUUUGUCAUAAGCAUAUCGGACGAUGGCGACCAUGUUUAACUCAUCCAAAGCAUGAACGAGAGAGGAAAGGGCAACAGCUGCCGCCUCAUCAUCCUUUGCCAACAGAGGAUUGAGCAUCA
B2: chr7:34932688:34932689:-_ENSMUSG00000052997_ENSMUST00000102746|mus_mus|FALSE|FALSE (ssRNA)
RNA: GGGAGUUCUACAGUCCGACGAUCCAAGAGCUUCUUUCUUGGGUUUGGCUGCUUAUUCAAAAAAAUAGUUCUACACUGGUCUAUUUUUCCAGAUAAAAUCUUUAAUCCUUCCAACACUAUCAAGCCGGCGAUCACUGCAUUAGUCAACAGAGGAUUGAGCAUCA
B3: 126502921_126503041_1455_ncRNA_ENSMUSG00000006728_ENSMUST00000140254|mouse|control|control (ssRNA)
RNA: GGGAGUUCUACAGUCCGACGAUCUGGUCGGCUUCAGAGUUUCCACAGAAGAGAGGCCUAAGGCAGAAAAAGACUCAAAGUAUGUGUUAUAUCAAAAAUAGGGGAGUGGGGGCUGGAGAGACGGCUCAGCAGAUAAGACUGCUCCAACAGAGGAUUGAGCAUCA
B4: chrX:132781199:132781200:+_ENSMUSG00000042712_ENSMUST00000048687|mus_hu|FALSE|FALSE (ssRNA)
RNA: GGGAGUUCUACAGUCCGACGAUCUGCUAAUAAAAAGCAAGCUAUAUGGUAUUGUUAAUAUCAGAUAAAAAUCAAGGUAAACUACAUUAAAUAGGGGUAAGGAUGGUUUCGAUUAACCUUCCAACGCAUCACUAUAAGUUUGUUCAACAGAGGAUUGAGCAUCA
B5: 31404426_31405736_1086_CDS_ENSG00000196792_ENST00000355683|human|control|control (ssRNA)
RNA: GGGAGUUCUACAGUCCGACGAUCAGUCACUAAAAAAUCAAAUUCUUUCAGUGCUUCCUCAGUAUCAGGAUCGUCAGUUAGGUCAGCAGCUAAACCUUCAUUACCUAUUUUAUGUUUAUUCAUCCGAUGUUUGUCUUUUCCUUCCAACAGAGGAUUGAGCAUCA
B6: chrX:132781199:132781200:+_ENSMUSG00000042712_ENSMUST00000048687|mus_hu|motif|central (ssRNA)
RNA: B4 RNA with U82G, A83G
B7: chr15:90999404:90999405:+_ENSG00000140575_ENST00000268182|hu_hu|FALSE|FALSE (ssRNA)
RNA: GGGAGUUCUACAGUCCGACGAUCCUGCAGAGUCUUUUGGGCAUCACCUUCAUCCAGGGCUUCAUUAAUUAAACCAAUGGCUAAAAUCCUCUCAUGUUCCUCUUGCACCACCAGGUUCACAUGGUCCACGCAAGCUUGGAUAUCCAACAGAGGAUUGAGCAUCA
B8: 63494515_63562186_783_3pUTR_ENSMUSG00000025964_ENSMUST00000114107|mouse|control|control (ssRNA)
RNA: GGGAGUUCUACAGUCCGACGAUCUAGUGGAUCUCCACGUAGUCAGAAGAUAGCAAACCAUUGUUCAGUGUGAGGUCAAGAAUGAACUUGGAGCCGAAAGCUUCGAUCUGGAAGCUUGCCUGGGCCAGAUGCACAGCCUUAUUGCAACAGAGGAUUGAGCAUCA
B9: chr12:16048344:16048345:+_ENSG00000023734_ENST00000419869|hu_hu|hu_hu_hu_mus_True|68_98 (ssRNA)
RNA: GGGAGUUCUACAGUCCGACGAUCAGAUCGUCCAUAAGUUAUAACCAAAAUCUCUCCUUCAGGAAUAUAUUCCAUACUGCUAACAGACAUAUUAAAAUUCAGAGAUUUCACUUCUGUCAUUGUGGCAUGAUCCCAGAGCCGAACCAACAGAGGAUUGAGCAUCA
B10: chr14:76904501:76904502:+_ENSMUSG00000022010_ENSMUST00000022587|mus_mus|FALSE|FALSE (ssRNA)
RNA: GGGAGUUCUACAGUCCGACGAUCUCCAUCGCCACUGGUCUACACCAUUGGGAUUUCAUGCAAUUGCAGCCAAAUUAAAAAAACAGCCCCGUGGAAAAAAAAGAGAGAGGGCGGGAGGGAGCAAGCUCCAGCAGCCUGGUUCAACAACAGAGGAUUGAGCAUCA
B11: 25243085_25243205_1728_CDS_ENSMUSG00000059669_ENSMUST00000075954|mouse|control|control (ssRNA)
RNA: GGGAGUUCUACAGUCCGACGAUCUCCUGAGCUCUUUUUUGAUUCGUUGUAUUUUUUUUCAAAAAGUUUCUUUUCAAGUAAGCUCACUUCUUCAUGGAGAGCAGAGGUCUUUAUUCUCAGUAAGAAGGAGAAGAUGUUUAGUAUCAACAGAGGAUUGAGCAUCA
B12: 122244776_122244896_1956_3pUTR_ENSMUSG00000039735_ENSMUST00000162409|mouse|control|control (ssRNA)
RNA: GGGAGUUCUACAGUCCGACGAUCGAAAAAGCACACAUCCUUUACACACACUUAGGCAGGACAGAAAGCAAAAGGCAUCGAUUAAGCUUCCACACCAGCAUCACUUGAACAGUAAGGCGUCAAAGAGUUUCUGGUGGCAGUAUUCAACAGAGGAUUGAGCAUCA
B13: chr3:9848215:9848216:+_ENSG00000241553_ENST00000287613|perfect_dup|FALSE|FALSE (ssRNA)
RNA: GGGAGUUCUACAGUCCGACGAUCCAAUAACGUAUAAUCACUGGGACCAGUCACAGCCACUGGAGGUGGAGGUUUAAAAAAAAAAAAAAAAAAAAAGACAAAAAGGUUACAGUAUCCUACAAGCACAGAGUUUAAGUUUCAAGACAACAGAGGAUUGAGCAUCA
B14: chr3:9848215:9848216:+_ENSG00000241553_ENST00000287613|perfect_dup|FALSE|FALSE (ssRNA)
RNA: GGGAGUUCUACAGUCCGACGAUCAUCACUGGGGCCAGUCACAGCCACUGGAGCUGGAGGUUGGUUUUUUUGUUUGUUUAAAAAAAAAAAAAAAAAGACAAAAAGGUUACAGUCUUCUACAAGCACAGAGUUUAGGUUUCAAGACAACAGAGGAUUGAGCAUCA
B15: chr3:176740097:176740098:-_ENSG00000177565_ENST00000430069|hu_mus|hu_hu_hu_mus_True|78_78 (ssRNA)
RNA: GGGAGUUCUACAGUCCGACGAUCUGUUUUGUAUACCACAAAAGGAGGCACUUUCAGUAUCUGUAAAAGGUGUUUAGUCCUAAAACAUACUCACCUAGAGGAUAACUCAGGAAAACAAUCUGUUACACUCUAAGACCUACUCCACAACAGAGGAUUGAGCAUCA

Biological target: T1, UNK ZnF1-3 (human, UniProt Q9C0B0 31-174)
T1 sequence: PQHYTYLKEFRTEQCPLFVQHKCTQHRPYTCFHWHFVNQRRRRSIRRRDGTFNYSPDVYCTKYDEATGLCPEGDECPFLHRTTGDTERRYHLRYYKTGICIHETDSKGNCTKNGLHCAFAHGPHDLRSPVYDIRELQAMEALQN
Experiment: nsRBNS (natural sequence RNA bind-n-seq); RBNS binding buffer (assumed for nsRBNS): 25 mM Tris pH 7.5, 150 mM KCl, 3 mM MgCl2, 0.01% Triton X-100, 500 ug/ml BSA, 20 U/ml SUPERase-In, 4 C; UNK is unkempt and MSI1 is Musashi-1; names of the RNAs are library labels; protein concentration not given here; high values mean tight binding

Q: How did the binding signal turn out when B1 was run?
A: 2.19 enrichment R

Q: Which binding signal does the source give for B2 here?
A: 1.12 enrichment R

Q: Which binding signal does the source give for B3 here?
A: 3.33 enrichment R

Q: For B4, which binding signal is on record?
A: 5.13 enrichment R

Q: How did the binding signal turn out when B5 was run?
A: 0.927 enrichment R

Q: How did the binding signal turn out when B6 was run?
A: 5.74 enrichment R

Q: Which binding signal does the source give for B7 here?
A: 1.38 enrichment R

Q: How did the binding signal turn out when B8 was run?
A: 1.25 enrichment R

Q: With B9 as the binder, how does the binding signal read?
A: 1.19 enrichment R

Q: For B10, which binding signal is on record?
A: 2.68 enrichment R

Q: For B11, which binding signal is on record?
A: 0.743 enrichment R

Q: How did the binding signal turn out when B12 was run?
A: 1.73 enrichment R

Q: How did the binding signal turn out when B13 was run?
A: 9.16 enrichment R

Q: With B14 as the binder, how does the binding signal read?
A: 9.16 enrichment R

Q: Which binding signal does the source give for B15 here?
A: 0.869 enrichment R
